Source: PubChem BioAssay AID2314 (National Center for Advancing Translational Sciences (NCATS), 2010)
The whole screen tested about 300,000 compounds, of which about 37,000 (12%) were called active. This is one part of a sample in which actives are shown more often than they occur. No stated cut-off is given here; in the data, active means max response mostly above about 13% (no sharp cut-off); inactive means mostly below about 14%.

Assay: Cycloheximide Counterscreen for Small Molecule Inhibitors of Shiga Toxin; further: read at 38.3 µM for the half of the compounds with a filed dose; 0% is about no effect
Settings: cell reporter, cycloheximide protein synthesis inhibition counterscreen; active compounds read high

| Compound | max response |
| --- | --- |
| COC(=O)c1ccccc1NC(=S)NC(=O)c1ccccc1F | -2.77% (inactive) |
| CCOC(=O)c1cccc(NC(=O)C2CCN(c3ncnc4c3nc3n4CCCCC3)CC2)c1 | -6.95% (inactive) |
| COc1ccc(-c2nnc3n2CCCCC3)cc1 | -0.714% (inactive) |
| COc1ccc(C(C(=O)NCc2ccccc2)N(Cc2cccs2)C(=O)c2cnccn2)cc1 (configuration not stated) | 0.798% (inactive) |
| Cn1c(SCc2ccc(F)cc2)nnc1-c1ccncc1 | 10.5% (inactive) |
| CCOc1cc(/C=N/O)ccc1OCc1ccccc1F | 30.7% (active) |
| COc1ccccc1C(=O)Nn1c(-c2cccs2)nc2ccccc2c1=O | 2.63% (inactive) |
| CC(=O)OCCN(CCCn1c(-c2ccncc2)nc2ccccc21)c1nc(-c2ccc(C)cc2)cs1 | -0.764% (inactive) |
| CCOC(=O)N1CCN(C(=O)C2CCN(S(=O)(=O)c3cc(Cl)ccc3OCC)CC2)CC1 | 11.3% (inactive) |
| N#Cc1ccccc1NC(=O)COc1c(Br)cc(Br)c2cccnc12 | -3.08% (inactive) |
| CCOC(=O)c1ccc(-n2c(CCC(=O)O)ccc2-c2ccccc2)cc1 | -3.35% (inactive) |
| COc1ccc(NS(=O)(=O)c2cc3c(cc2C)N(C(C)=O)CCO3)cc1 | -2.57% (inactive) |
| CCC(=O)Nc1sc(C(=O)Nc2ccccc2)c(C)c1C(=O)OC | 6.77% (inactive) |
| CCOC(=O)c1c(NC(=O)C2CCN(S(=O)(=O)c3ccc(Cl)cc3)CC2)sc2c1CCCC2 | 25.4% (active) |
| Cn1cccc1C(=O)N1CCc2ccccc2C1 | 15.5% (active) |
| COc1ccc2c(c1OC)C(=O)N(c1ccc(O)cc1)C2 | 18.3% (active) |
| Cc1cccc(CN2CCC(CNC(=O)Nc3ccc(F)c(Cl)c3)CC2)c1 | 0.642% (inactive) |
| CC1(C(=O)NNC(=S)NCC2CCCO2)CC1(Cl)Cl (configuration not stated) | -4.02% (inactive) |
| O=C(Nc1ccccc1F)c1ccccc1-c1ccc(C(F)(F)F)cc1 | -2.22% (inactive) |
| CCCc1cc(=O)oc2c(C)c(OC(C)C(=O)NCC(O)c3ccccc3)ccc12 (configuration not stated) | -2.74% (inactive) |
| CCC(C)NC(=O)C1c2ccccc2C(=O)N1Cc1ccccc1 (configuration not stated) | 7.68% (inactive) |
| Cc1ccc(S(=O)(=O)N(C)CC(=O)NC2CCCC2)cc1 | -2.07% (inactive) |
| CSc1cccc(NC(=O)C2CCCN2S(=O)(=O)c2ccc3c(c2)CCC(=O)N3)c1 (configuration not stated) | 25.7% (active) |
| c1ccc(-c2nc(NCc3ccco3)c3ccccc3n2)cc1 | 16.8% (active) |
| O=C(NCCCN1CCN(c2ccc(F)cc2)CC1)Nc1ccc([N+](=O)[O-])cc1 | 5.85% (inactive) |
| Cc1ccc(S(=O)(=O)NCC(=O)N2CCOCCOCCOCCOCC2)cc1 | -3.49% (inactive) |
| COc1cccc(CC2(CO)CCCN(Cc3nc(-c4cccs4)oc3C)C2)c1 (configuration not stated) | 1.79% (inactive) |
